Measured values: ChEMBL document CHEMBL4513216, “Probing the Open Global Health Chemical Diversity Library for Multistage-Active Starting Points for Next-Generation Antimalarials” (ACS Infect Dis, 2020)
About 2,700 (4%) of roughly 68,000 compounds showed an effect of 50% or more. The entries come from a sample that favours strong results as a whole.

test system: Plasmodium berghei; assay: Screen against P. berghei liver stage (PbLuc), transformed with Luciferase, at 2uM; type: functional, HepG2; details: tested at 2 uM

| Structure (SMILES) | INHIBITION [%] |
| --- | --- |
| CCc1cc(NCCCC2CCOC2)n2nccc2n1 (stereo unspecified) | -3.6 |
| CC(C)n1cnnc1CCNCc1cn(CCC(N)=O)c2ccccc12 | -9.3 |
| CN(C)Cc1nnc(C2CCCN(c3nc(C(N)=O)cs3)C2)n1C (stereo unspecified) | 12.29 |
| Cc1nccn1CC1CCCN1S(=O)(=O)Cc1ccccc1 (stereo unspecified) | 0.26 |
| Cc1noc(C)c1CNc1ccc2nc(C3CC3)sc2c1 | 25.21 |
| COCCNC(=O)[C@@]12CCO[C@@H]1CCN(Cc1cc(C)on1)C2 | 10.43 |
| Cc1ncc(CNC(=O)CCc2cccs2)c(C2CCCN2C)n1 (stereo unspecified) | -14.56 |
| CC(C)n1nc(CN2CCOCC2)c2c1CN(Cc1ccsc1)C2 | 72.91 |
| Cc1cccc(-c2ccc(C(=O)NCC3CCCOC3)c(=O)[nH]2)c1 (stereo unspecified) | -9.49 |
| Cc1ccc(-n2cnnn2)cc1NCC(=O)Nc1cc(F)ccc1F | 19.95 |
| Cc1nc(C)c(C(C)NCc2c(C)nn(C)c2N(C)C)s1 (stereo unspecified) | -30.49 |
| O=C(CCCc1nc(C2CC2)no1)N1CCCC(c2ccn[nH]2)C1 (stereo unspecified) | 41.84 |
| O=C(c1nc(=O)[nH][nH]1)N1CCCCCC1 | 33.9 |
| CC(C)(O)CN1CCN(C(=O)c2cccn2Cc2cccnc2)CC1 | 54.5 |
| Cc1cc(C(=O)NCC(C)C)c2c(C3CCCN3)noc2n1 (stereo unspecified) | -14.61 |
| O=C(NCCCn1cccn1)C1CCC(=O)N(Cc2ccccc2F)C1 (stereo unspecified) | 12 |
| CC(C)CC(O)C1CCN(C(=O)c2coc(CN3CCOCC3)c2)CC1 (stereo unspecified) | 13.19 |
| Cc1oc(C(=O)O)cc1S(=O)(=O)Nc1ccc(Cl)c(Cl)c1 | 16.79 |
| O=C(NCc1cccnc1)c1cn(CCc2ccccc2)nn1 | 17.19 |
| Cn1cc(CN2CCC3(CC2)CN(C(=O)c2cnccn2)CCO3)cn1 | 2.22 |
| Cc1ccccc1C(CC(=O)NCc1nnc(N)s1)c1ccccc1 (stereo unspecified) | 9.13 |
| CCCN(C)S(=O)(=O)NC(=O)c1ccc(CC)o1 | 13.28 |

| Structure (SMILES) | INHIBITION [%] |
| --- | --- |
| CN1CCN(S(=O)(=O)c2ccc(C(=O)N3CC[C@@H](O)C3)cc2)CC1=O | -27.61 |
| CC(=O)N[C@@H]1CN(C2CCN(c3ccccc3F)CC2)C[C@H]1C(C)C | 7.67 |
| Cc1occc1C(=O)N1CCC(C(O)c2ccc(Cl)cc2)CC1 (stereo unspecified) | 59.03 |
| Cc1ccc(-c2ccc(Cl)nn2)cc1S(N)(=O)=O | -62.18 |
| CC(C)n1c(C2CCCN(CC(=O)NC(N)=O)C2)nc2ccccc21 (stereo unspecified) | 0.31 |
| OC1(CNCCc2csc(-c3ccncc3)n2)CCCNC1 (stereo unspecified) | 10.72 |
| NC(=O)COc1ccc(CNCc2cc(F)cc(F)c2)cc1 | 19.7 |
| CCS(=O)(=O)N1CCc2ccc(NC(=O)Nc3ccccc3C)cc21 | -7.56 |
| CN(C)c1nc2c(c(N3CCC4(CCCNC4=O)C3)n1)CCCC2 (stereo unspecified) | 42.17 |
| COCC(=O)NC1(c2cccc(C(F)(F)F)c2)CCC1 | 24.82 |
| CC(=O)N1CCCCCC1C1CCN(Cc2nnc(C(C)(C)C)o2)CC1 (stereo unspecified) | 30.82 |
| O=C(O)[C@@H]1CN(C(=O)c2ccc(O)cc2)C[C@H]1c1cccc(F)c1 | 38.65 |
| Cc1cc(C)n(CC(C)CNC(=O)NCc2c(C)cc(C)[nH]c2=O)n1 (stereo unspecified) | 10.14 |
| CCS(=O)(=O)N1CCC2(CC(=O)N(c3ccccc3C)C2)C1 (stereo unspecified) | 46.87 |
| CC(=O)N(Cc1noc(C2CC2)n1)C1CCN(Cc2ccccn2)C1 (stereo unspecified) | -1.02 |
| CC(C)CC(C)NCCCN1CCCN(C)CC1 (stereo unspecified) | 19.13 |
| COc1cc(F)ccc1C(C(=O)O)N(C)Cc1ccon1 (stereo unspecified) | 12.55 |
| O=C1COC2(CCN(Cc3cccs3)CC2)CN1c1ccsc1 | 55.7 |
| Cc1cccc(-c2ncc(CNC(C)CO)cn2)c1 (stereo unspecified) | -53.16 |
| Cc1nc2ccccc2nc1CN1CCCCC1Cn1cncn1 (stereo unspecified) | 12.74 |
| CC[C@@H](CO)NC(=O)c1coc(COc2ccc3sc(C)nc3c2)n1 | -10.58 |
| Cc1nc(C(C)C)sc1C(=O)N1CCN(C2CCSCC2)CC1 | 18.77 |

| Structure (SMILES) | INHIBITION [%] |
| --- | --- |
| CNC(=O)[C@H]1C[C@@H]2CN(S(=O)(=O)c3cccc(C)c3)C[C@@H]2N1C | 27.95 |
| CCCOC(C)Cn1ccc2[nH]c(=O)c(C#N)cc2c1=O (stereo unspecified) | 59.1 |
| c1ccc(OC2COC3(CCN(Cc4ccccn4)CC3)C2)cc1 (stereo unspecified) | 62.15 |
| CC(=O)Nc1ccc(S(=O)(=O)N2CCOC(Cn3ccnc3)C2)cc1 (stereo unspecified) | 1.92 |
| Cc1nc(CN(C)c2nccc(N(C)C)n2)cs1 | -13.89 |
| Cc1ccc(Cl)cc1N1CCC(CNC(=O)Cn2cccn2)C1 (stereo unspecified) | -48.41 |
| COc1ccc(Cl)cc1CN(CC(N)=O)C(C)C | 50.46 |
| Cc1ccc(CN2C[C@@H](OCc3csc(C)n3)[C@H]3COC[C@H]32)s1 | 9.36 |
| CCC[C@H]1CN(Cc2cc(C#N)n(C)c2C)C[C@@H]1N(C)C | 51.4 |
| Cc1noc2ncc(C(=O)N3CCCC3c3cnn(C)c3)cc12 (stereo unspecified) | 26.71 |
| O=C(c1cc(-c2ccco2)nc2c(Cl)cccc12)N1C[C@H]2CNC[C@H]2C1 | 35.46 |
| CCc1noc(C)c1-c1nc(Cc2cccs2)nn1C1CCN(C)CC1 | 64.9 |
| CC(=O)N[C@@H]1CN(C(=O)CC2CC2)C[C@H]1O | 53.16 |
| c1ccc(CN2CCNCC(Cc3cnccn3)C2)cc1 (stereo unspecified) | 6.19 |
| O=C(CSc1ccc2c(c1)OCCO2)NS(=O)(=O)c1cccnc1 | 16.95 |
| CC(C)(CO)Nc1cc(-c2cn[nH]c2)ncn1 | 6.03 |
| O=C(Cn1cc(C(=O)O)ccc1=O)Nc1cc(F)ccc1F | 63.46 |
| Cc1nn(C)c(C)c1C(=O)NN1CCOCC1 | 27.88 |
| COCCN1CCCC(O)(CN2CCN(c3cc(C)ccn3)CC2)C1=O (stereo unspecified) | 17.6 |
| Cc1ccc(CN2CC[C@H]3CO[C@H](CN4CCN(C)CC4)[C@H]3C2)o1 | 16.78 |
| O=C(CC1CNCCO1)N1CCC(c2cc(N3CCCC3)ncn2)CC1 (stereo unspecified) | 48.93 |
| CSCC[C@@H](CO)n1ccnc1-c1nccn1C | 17.37 |

| Structure (SMILES) | INHIBITION [%] |
| --- | --- |
| Cn1cc(C(=O)Nc2ccc(CC(=O)NCC(F)(F)F)cc2)nn1 | 78.24 |
| Cc1cc(C(F)(F)F)nc(C2COCCN2S(C)(=O)=O)n1 (stereo unspecified) | 6.64 |
| CC(C)C(=O)N1CCC(CNc2nc(C(C)C)nc3c2cnn3C)CC1 | 19.12 |
| CCOC(=O)c1n[nH]cc1CN1CCOC(Cc2ccc(F)cc2)C1 (stereo unspecified) | -142.94 |
| O=C(NCC1CCC2(CCNCC2)CO1)c1cnccn1 (stereo unspecified) | -13.14 |
| NCc1n[nH]c(=O)n1-c1ccccc1Oc1ccccc1 | 28.73 |
| CCc1nsc(N2CCCN(C(=O)c3ccc(CC)o3)CC2)n1 | -2.93 |
| CN(Cc1ccc(F)cc1)CC1(O)CCN(C(=O)c2cccn2C)C1 (stereo unspecified) | -12.09 |
| CC(CNC1CCN(Cc2ccncc2)CC1)c1ccc(F)cc1F (stereo unspecified) | 26.99 |
| COCCNC(=O)CSCc1nc(O)c2cc(C(C)C)sc2n1 | -43.28 |
| O=C(Cn1cc(Cl)cn1)N1CCCC(c2cc3ccccc3cn2)C1 (stereo unspecified) | 36.98 |
| COc1ccc(C2SCC(=O)Nc3ccsc32)cc1OC (stereo unspecified) | 7.62 |
| CN1CCC(N(CCc2ccccc2)C(=O)COCC2CCCO2)CC1 (stereo unspecified) | 42.79 |
| Cc1n[nH]c(C)c1NC(=O)CN1CCCC1c1noc(C(C)C)n1 (stereo unspecified) | 15.28 |
| c1c(CN2CCCC2)nc2n1CCNC2 | -102.41 |
| N#Cc1ccc(C(=O)N2CCc3c(COCC4CC4)cncc3C2)cc1 | -20.87 |
| Cc1sc(-n2cnnn2)c(C(=O)NC(C)C)c1C | -21.53 |
| CCC1c2ccsc2CCN1C(=O)NCc1cccnc1N(C)C (stereo unspecified) | 8.5 |
| O=C(CCc1nccs1)N1CCN(c2ccccc2F)CC1 | 44.12 |
| CC(C)(CO)CCCNC(=O)NC1(c2cccc(F)c2)CC1 | 57.16 |
| Cc1cc(S(=O)(=O)NCC(C)(O)CN(C)C)c(F)cc1F (stereo unspecified) | 8.05 |
| CCn1cnnc1C1CCN(C(=O)c2cccc(-n3cccc3)c2)CC1 | -6.48 |

| Structure (SMILES) | INHIBITION [%] |
| --- | --- |
| CN1CCc2[nH]cnc2C12CCN(Cc1ccc(S(C)(=O)=O)cc1)CC2 | 18.54 |
| Cc1nc(CNc2nc3c(s2)c(C)nn3C)cs1 | 38.49 |
| CC1CCN(CCNC(=O)c2scnc2Cl)CC1 | 47.87 |
| CN(C)Cc1cnc2n1CCN(C(=O)Cc1cccc(F)c1)CC2 | 54.82 |
| CC(C)CC(NC(=O)Nc1ccc(F)c(Cl)c1)C(=O)O (stereo unspecified) | 56.54 |
| CNC(=O)[C@@]12CCO[C@@H]1CCN(Cc1ccc3c(c1)OCO3)C2 | 39.02 |
| Cc1cnn(CC(C)Nc2nc(C)cc(N(C)C)n2)c1 (stereo unspecified) | -28.68 |
| COCc1nccc(C2CCCN(Cc3ccc(SC)cc3)C2)n1 (stereo unspecified) | 35.63 |
| CC(C)c1cc(NC(=O)CNC2CCCN(c3cccnn3)C2)on1 (stereo unspecified) | 53.98 |
| COC(=O)[C@H](C)NC(=O)c1cc(-c2cccc(Cl)c2)no1 | 11.28 |
| Cc1cc(C[S+]([O-])CC(=O)NCc2cccc(Cl)c2)no1 (stereo unspecified) | -11.2 |
| COc1ccc(CNCc2cn(C)nc2C)cc1 | 51.32 |
| c1cc(CNCc2ccc3c(c2)CCO3)cc(N2CCOCC2)n1 | 57.82 |
| Cc1nn(C)c(N2CCOCC2)c1CNCc1ccccc1CO | 50.18 |
| CS(=O)(=O)N1CCC2(CC1)CC(Oc1ccccn1)CO2 (stereo unspecified) | -0.23 |
| CN(Cc1noc(C2CC2)n1)C1CCN(CCc2cnn(C)c2)C1 (stereo unspecified) | 64.87 |
| CN(C(=O)CCNC(=O)C1COc2ccccc21)c1ccccc1 (stereo unspecified) | -0.3 |
| CCCn1nnnc1CN(C)C(C)c1ccc(C)cc1 (stereo unspecified) | 67.28 |
